Test results taken from PubChem BioAssay AID463195 (Sanford-Burnham Center for Chemical Genomics, 2010).
The whole screen tested about 330,000 compounds, of which about 4,600 (1.4%) were called active. What follows is part of a selection rich in actives, with near analogues and random picks from the rest. A number with no mark means an inactive call.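 The calls were made as follows: active = inhibition of 40% or more at the single tested concentration; inactive = the rest.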

Assay: wild-type TIM10 yeast growth inhibition – luminescence, uHTS, counter-screen for tim10-1 yeast inhibitor project, primary screen (AID 463195);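 also: wild-type TIM10 isogenic control strain grown at permissive 25 °C; 0% = DMSO yeast wells and 100% = minimal medium wells without yeast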
Details: S. cerevisiae TIM10 strain growth, BacTiter-Glo luminescence, 24 h; at 10 µM; active compounds read high
With COc1ccc(C(=O)Nc2ccccc2C(=O)N/N=C/c2ccc(O)c(OC)c2)cc1 the inhibition was 93.2% (active).
For CCC(C)Cn1c(O)cc2nn(-c3nc4ccccc4s3)c(=O)c-2c1C (stereo not given), the inhibition was -6.61%.
In the case of NC(=O)c1ccsc1NC(=O)c1ccco1, the inhibition is reported as 8.27%.
Cc1ccsc1C(=O)N[C@@H](C)c1nnc2ccccn12 showed an inhibition of 0.47%.
Work on CCOC(=O)c1c(NC(=O)c2ccc(S(=O)(=O)N(C)CC3CCCO3)cc2)sc2c1CC(C)(C)NC2(C)C (stereo not given) yielded an inhibition of -10.5%.
In the case of CCCc1[nH]nc2c1C(c1ccc(OC(=O)c3ccco3)cc1)C(C#N)=C(N)O2 (stereo not given), the inhibition is reported as 3.44%.
In the case of CC(=O)Nc1ccc(C(=O)N(C2=NC(C)CS2)c2ccc(Cl)cc2)cc1 (stereo not given), the inhibition is reported as 20.1%.
For CCN(Cc1ccccc1)S(=O)(=O)c1cc2c3c(c1)CCN3C(=O)CC2, the inhibition was -18.1%.
CS(=O)(=O)N1CCN(CC(=O)NC2CCCC2)CC1 showed an inhibition of 1.42%.
With Oc1ccccc1-c1cc(-c2ccc(Cl)cc2)n[nH]1 the inhibition was 53.8% (active).
With COc1ccc(N2C(=O)CC(SC(C)C)C2=O)cc1 (stereo not given) the inhibition was 5.36%.
Work on COc1cccc(N(C(=O)c2ccn[nH]2)C2(C(=O)Nc3c(C)cccc3C)CCCCC2)c1 yielded an inhibition of 17.6%.
With N#C/C(=C\c1ccccc1C(F)(F)F)C(=O)Nc1ccccc1F the inhibition was 47.5% (active).
CCc1ccc(-n2c(=S)sc3c(=O)n(-c4ccccc4OC)c(=S)[nH]c32)cc1 showed an inhibition of -1.05%.
O=C(NCc1ccccc1)C1CCCN(c2nc3ccsc3c(=O)s2)C1 (stereo not given) gave an inhibition of -2.48%.
Work on CCn1c(=O)c(=O)n(CC)c2cc(S(=O)(=O)N3CCc4ccccc43)ccc21 yielded an inhibition of 14.7%.
Work on COC(=O)c1cc(=O)n(-c2c(Cl)cc(C(F)(F)F)cc2Cl)[nH]1 yielded an inhibition of -4.96%.
For CCOC(=O)C1Sc2[nH]c(=O)sc2C(c2ccc(Cl)cc2)C1C(=O)OCC (stereo not given), the inhibition was 44.2% (active).
With CC(C)CC(=O)NC(=S)Nc1ccc(F)cc1F the inhibition was 41.9% (active).
Compound COc1ccc(S(=O)(=O)N2CCN(C(=O)NC3CCCCC3)CC2)cc1 has an inhibition of -5.18%.
With COc1ccccc1N1CCN(S(=O)(=O)c2ccc3c(c2)NC(=O)CS3)CC1 the inhibition was 12.3%.
For Cc1cc(C)c2nc(-c3cccnc3)cc(C(=O)Nc3ccc(S(=O)(=O)Nc4onc(C)c4C)cc3)c2c1, the inhibition was -10%.
Compound C=C1CCN([C@@H](Cc2ccccc2)C(=O)N2CCOCC2)S(=O)(=O)c2ccccc21 has an inhibition of 1.68%.
COCCCC1CCN(C(=O)C2CCC(=O)N(C3CCCCCC3)C2)CC1 (stereo not given) showed an inhibition of 2.49%.
For COc1ccc(Nc2cc(=O)oc3ccccc23)cc1, the inhibition was -15.1%.
In the case of OC(CNCC1CCCO1)Cn1c2ccc(Br)cc2c2cc(Br)ccc21 (stereo not given), the inhibition is reported as 62.5% (active).
With CC1CCN(C(=O)c2cc3nc(C4CC4)cc(C(F)(F)F)n3n2)CC1 the inhibition was 16.4%.
For Cn1c(Cc2csc(N)n2)nnc1SC/C=C/c1ccccc1, the inhibition was 7.09%.
O=C(Cc1ccc(-n2c(=O)c3sccc3n(Cc3ccc(F)cc3)c2=O)cc1)NCc1ccco1 showed an inhibition of 8.88%.
For Cc1cc(C)n(CC(O)CN(c2ccccc2)S(=O)(=O)c2ccc3ccccc3c2)n1 (stereo not given), the inhibition was 48% (active).
Work on O=C(Nc1ccccc1F)c1ccccc1-c1ccc(C(F)(F)F)cc1 yielded an inhibition of 9.5%.
With Cc1cccc(C2=N/C(=C/c3cccs3)C(=O)O2)c1 the inhibition was 41.4% (active).
CCOC(=O)C1=C(C)NC(=O)N(C(C)=O)C1c1ccc(Cl)cc1 (stereo not given) showed an inhibition of 29.2%.
In the case of CN(C)CCN(C(=O)C1=COCCO1)c1nc2ccc(Cl)cc2s1, the inhibition is reported as 79.4% (active).
CCN(CC)S(=O)(=O)c1ccc(N2CCCC2)c(NC(=O)c2ccc([N+](=O)[O-])o2)c1 showed an inhibition of 28.1%.
With Cc1ccc(NC(=O)c2cccs2)cc1S(=O)(=O)N(C)C the inhibition was 46.1% (active).
For CCCCN(C(=O)/C=C/c1ccco1)c1c(N)n(CC(C)C)c(=O)[nH]c1=O, the inhibition was -1.39%.
In the case of O=C(O)c1cccc(NC(=S)N/N=C/c2c[nH]c3ccccc23)c1, the inhibition is reported as 11.4%.
Work on COc1ccccc1CNC(=O)C1CCN(C(=O)[C@@H]2Cc3ccccc3CN2)CC1 yielded an inhibition of 6.93%.
For CC1CCC(NC(=O)C2c3ccccc3C(=O)N2Cc2ccc3c(c2)OCO3)CC1 (stereo not given), the inhibition was 0.084%.
Compound CC1CCCN(c2ccc(C(=O)NCCc3ccccc3)cn2)C1 (stereo not given) has an inhibition of 20.8%.
Work on CCc1c(C)[nH]c(=S)c(C#N)c1C yielded an inhibition of 3.94%.
N/C(=N\OC(=O)CC1CCCCC1)c1ccccc1 showed an inhibition of 38%.
Work on CCOC(=O)CSc1nc2ccc(C)cc2n2cnnc12 yielded an inhibition of 3.21%.
In the case of COC(C[C@H](O)CC(=O)[C@@H](C)OCc1ccccc1)OC, the inhibition is reported as 8.38%.
For CCN(c1ccccc1)S(=O)(=O)c1ccc(N)cc1, the inhibition was 8.8%.
With CCOC(=O)c1cnc2ccc(F)cc2c1Nc1ccc2c(c1)OCCO2 the inhibition was 37.4%.
CSc1ccc(CN(C)CC(=O)NCc2ccc(F)cc2)cc1 showed an inhibition of -1.15%.
In the case of COc1ccc(NC(=S)NCC2CCN(c3ccc(OC)cc3)C2)cc1 (stereo not given), the inhibition is reported as 48% (active).
CC[C@]12c3[nH]c4cc(CCC(=O)N(C)C)ccc4c3CCN1C(=O)[C@@H](CC(=O)NCc1ccco1)C[C@@H]2C(=O)N1CCN(C(=O)c2ccco2)CC1 showed an inhibition of 12.2%.
With Cc1cccc(OCC(=O)Nc2ccc(NC(=O)c3ccco3)c(C)c2)c1 the inhibition was -8.94%.
With Cc1nc(-c2ccc(Cl)cc2)sc1C(=O)CBr the inhibition was 51.9% (active).
Work on O=C(CCC(=O)N1CCN(S(=O)(=O)c2ccccc2)CC1)NC1CCCc2ccccc21 (stereo not given) yielded an inhibition of 8.6%.
CCN(Cc1nc2ccccc2c(=O)[nH]1)Cc1cc(=O)oc2cc(C)c(C)cc12 showed an inhibition of -2.16%.
CCOC(=O)c1c(NC(=O)CNC2CCCc3ccccc32)sc(C(N)=O)c1C (stereo not given) gave an inhibition of -2.7%.
With COc1ccc(O)c(C(=O)c2cnc3c(c2)c(-c2ccc(F)cc2)c(C#N)c(=O)n3C)c1 the inhibition was 40.2% (active).
For c1ccc(COc2ccccc2CNCc2cccnc2)cc1, the inhibition was -6.88%.
For Cc1cccc(N(C(=O)c2ccc(CN3CCOCC3)o2)C(C(=O)NC2CCCCC2)c2ccc(F)cc2)c1 (stereo not given), the inhibition was -2.65%.
OC(c1ccccc1)C(CN1CCOCC1)c1ccccc1 (stereo not given) showed an inhibition of 3.43%.
Work on O=C(CCc1nc(-c2ccccc2)no1)Nc1cccc(C(=O)NC2CC2)c1 yielded an inhibition of -6.75%.
In the case of S=C(NCCCc1ccccc1)Nc1ccc(Br)cc1, the inhibition is reported as 43.1% (active).
For CCCCc1cc2c(s1)CCCC/C2=N/O, the inhibition was 22.6%.
Compound Cc1cccc(NC(=S)NCCN(C2CCCCC2)C2CCCC2)c1 has an inhibition of 11.8%.
For CCCCNC(=S)N/N=C1\CCCCc2ccccc21, the inhibition was 48.2% (active).
In the case of CCOC(=O)c1ccc(N2C(=O)CC(N3CCC(C(=O)OCC)CC3)C2=O)cc1 (stereo not given), the inhibition is reported as 41.3% (active).
For CCN(CC)CCN(C(=O)c1ccc(S(=O)(=O)N2CCOCC2)cc1)c1nc2cc3c(cc2s1)OCCO3, the inhibition was 41% (active).
CC1=C(C(=O)Nc2cc(C)ccn2)C(c2cnn(C)c2)C2=C(CC(c3ccccc3)CC2=O)N1 (stereo not given) showed an inhibition of 6.51%.
For Cc1cccc(NC(=S)NCc2ccc3[nH]c4c(c3c2)CCCC4)c1, the inhibition was 42.9% (active).
In the case of COc1ccc(NC(=O)c2ccc(C#CC(C)(C)O)cc2)cc1, the inhibition is reported as 12%.
COc1ccc(CNc2ncnc3ccccc23)cc1 showed an inhibition of 2.62%.
With Cc1ccoc1C(=O)Nc1cccc(Oc2ccccc2)c1 the inhibition was 55.2% (active).
Work on CCC1(CC)NC(=O)N(Cc2nc3ccccc3s2)C1=O yielded an inhibition of 0.882%.
Work on Cc1c(/C=N\NC(=O)c2cc3ccccc3o2)c2ccccc2n1C yielded an inhibition of 8.19%.
Work on Cc1ccc(Nc2nc(-c3ccc(O)cc3O)cs2)nc1 yielded an inhibition of 11.7%.
With N#CC1(C#N)C(C(=O)C23CC4CC(CC(C4)C2)C3)C12CCOCC2 (stereo not given) the inhibition was 44.3% (active).
In the case of CC1CCN(Cc2nc3c(c(=O)n(C)c(=O)n3C)n2CCc2ccccc2)CC1, the inhibition is reported as 3.96%.
Work on CCC(C)(C)NC(=O)CN(Cc1cccs1)C(=O)CNS(=O)(=O)c1ccc(F)cc1 yielded an inhibition of 3.15%.
Work on O=[N+]([O-])c1ccc2nc(-c3ccccn3)[nH]c2c1 yielded an inhibition of 13.4%.
In the case of O=C(CN1CCN(C(=O)C2CCCO2)CC1)Nc1c(Cl)cccc1Cl (stereo not given), the inhibition is reported as -3.56%.
Compound COc1ccc(S(=O)(=O)NCCc2cc3ccc(C)c(C)c3[nH]c2=O)cc1 has an inhibition of 5.58%.
CC(=O)OCC(COC(C)=O)OC(C)=O showed an inhibition of 5.8%.
With O=c1c2c(-c3ccccc3)ccnc2[nH]n1-c1ccccc1 the inhibition was -17.3%.
Cc1nn(-c2ncc(C(F)(F)F)cc2Cl)c(=O)n1-c1ccccc1 gave an inhibition of 10.6%.
In the case of CC(C)NC(=O)NC(=O)CSc1nnc(-c2ccccc2F)n1N, the inhibition is reported as 5.49%.
Work on C=CCC(CC=C)(C(N)=O)c1ccccc1 yielded an inhibition of 1.01%.
Compound O=C(Cn1nnc2ccccc2c1=O)NCc1ccc(Cl)cc1 has an inhibition of -13.1%.
CCOc1ccccc1NC(=S)NC(=O)CCc1ccccc1 gave an inhibition of 11.7%.
O=C(Nc1ccc(F)cc1)c1cc2c(s1)CCCC2 gave an inhibition of 14%.
In the case of COc1ccccc1C(=O)CSc1cccc[n+]1[O-], the inhibition is reported as -4.59%.
Compound COC(=O)Cc1c(O)ccn(Cc2cccc(C(F)(F)F)c2)c1=O has an inhibition of 11.1%.
